Here are results for eight compounds from PubChem BioAssay (NCATS).

Several values for one entry are separate records, joined by “and”; a condition that tells them apart may be missing. Identical values can stand only once. Records with an inconclusive call do not appear. Activity calls are given as the source filed them. Calls follow the shape of the dose curve; as a rule, active = well fitted curve in the direction sought with a large enough effect; inconclusive = small, poorly fitted or top-dose-only effect, or another doubt; inactive = no such curve, though single readings can be large; an effect the other way counts as inactive or inconclusive.

A short description of assay [1]: qHTS of pediatric cancer cell lines to identify multiple opportunities for drug repurposing: Primary screen for NB-EBc1 cells (AID 1347095). Also: potency is read from the fitted curve at half-maximal effect. The gist of the method:
(§1)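 Plated cells (500-1,000 per well, growth media) were allowed to settle for 5 hours, treated with compound dilutions for 48 hours, then lysed with CellTiter-Glo for 15 min at room temperature before luminescence reading.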
(Quantitative high-throughput screening tests each substance at several concentrations.)

The nature of assay [2]: qHTS of pediatric cancer cell lines to identify multiple opportunities for drug repurposing: Primary screen for U-2 OS cells (AID 1347096). Also: nearly all actives have a fitted effect of over 50% in size. Also: potency is read from the fitted curve at half-maximal effect. In outline: (§2)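 Viability after 48 h compound treatment at 37C, 500-1,000 cells/well, read as ATP luminescence with CellTiter-Glo. Primary screens used 11-point (MIPE, 0.78 nM-46 µM) or 8-point (NPC, 0.59 nM-46 µM) final concentrations; follow-up screens used 11-point dilutions.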

A short description of assay [3]: qHTS of pediatric cancer cell lines to identify multiple opportunities for drug repurposing: Primary screen for Saos-2 cells (AID 1347097). Also: nearly all actives have a fitted effect of over 40% in size. Also: potency is read from the fitted curve at half-maximal effect. In outline: as §1
The nature of assay [4]: qHTS of pediatric cancer cell lines to identify multiple opportunities for drug repurposing: Primary screen for NB1643 cells (AID 1347099). Also: nearly all actives have a fitted effect of over 50% in size. Also: potency is read from the fitted curve at half-maximal effect. In outline:
as §1

A short description of assay [5]: qHTS of pediatric cancer cell lines to identify multiple opportunities for drug repurposing: Primary screen for LAN-5 cells (AID 1347100). Also: potency is read from the fitted curve at half-maximal effect. In outline:
as §2

A short description of assay [6]: qHTS of pediatric cancer cell lines to identify multiple opportunities for drug repurposing: Primary screen for BT-12 cells (AID 1347101). Also: nearly all actives have a fitted effect of over 25% in size. Also: potency is read from the fitted curve at half-maximal effect. The gist of the method:
(§3)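 Cells (500-1,000/well) rested 5 h, then received compounds for 48 h; metabolically active cells were measured by CellTiter-Glo luminescence. Final concentrations spanned up to 46 µM (MIPE, 11-point) or 0.59 nM-46 µM (NPC, 8-point) in primary screens, 11-point in follow-ups.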

Assay [7] can be described thus: qHTS of pediatric cancer cell lines to identify multiple opportunities for drug repurposing: Primary screen for Rh18 cells (AID 1347102). Also: nearly all actives have a fitted effect of over 65% in size. Also: potency is read from the fitted curve at half-maximal effect. In outline: as §2
The nature of assay [8]: qHTS of pediatric cancer cell lines to identify multiple opportunities for drug repurposing: Primary screen for OHS-50 cells (AID 1347103). Also: nearly all actives have a fitted effect of over 40% in size. Also: potency is read from the fitted curve at half-maximal effect. The gist of the method:
as §3

Assay [9] is described as follows: qHTS of pediatric cancer cell lines to identify multiple opportunities for drug repurposing: Primary screen for RD cells (AID 1347104). Also: nearly all actives have a fitted effect of over 55% in size. Also: potency is read from the fitted curve at half-maximal effect. The gist of the method:
as §1

A short description of assay [10]: qHTS of pediatric cancer cell lines to identify multiple opportunities for drug repurposing: Primary screen for MG 63 (6-TG R) cells (AID 1347105). Also: nearly all actives have a fitted effect of over 50% in size. Also: potency is read from the fitted curve at half-maximal effect. The gist of the method:
as §1

Assay [11] in a line: qHTS of pediatric cancer cell lines to identify multiple opportunities for drug repurposing: Primary screen for control Hh wild type fibroblast cells (AID 1347106).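 Also: series mostly up to about 46 µM; a drop in luminescence marks cytotoxicity and a rise apparent proliferation; nearly all actives have a fitted effect of over 55% in size.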 In outline:
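Cells (500-1,000/well) in growth media were settled 5 h at 37 degrees C, then given compounds for 48 h. Viability was read as CellTiter-Glo luminescence. Primary runs used MIPE at 11 points (0.78 nM-46 µM) and NPC at 8 points (0.59 nM-46 µM); follow-ups used 11 points.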

Assay [12] can be described thus: qHTS of pediatric cancer cell lines to identify multiple opportunities for drug repurposing: Primary screen for Rh30 cells (AID 1347107). Also: series mostly up to about 46 µM; nearly all actives have a fitted effect of over 75% in size. In outline:
as §2

The nature of assay [13]: qHTS of pediatric cancer cell lines to identify multiple opportunities for drug repurposing: Primary screen for Rh41 cells (AID 1347108).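 Also: series mostly up to about 46 µM; luminescence drop marks cytotoxic hits; nearly all actives have a fitted effect of over 70% in size.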 In outline:
as §1

Assay [14] is described as follows: qHTS of pediatric cancer cell lines to identify multiple opportunities for drug repurposing: Primary screen for SK-N-SH cells (AID 1347098). Also: nearly all actives have a fitted effect of over 65% in size. Also: potency is read from the fitted curve at half-maximal effect. The gist of the method: as §3
Assay [15] can be described thus: qHTS of pediatric cancer cell lines to identify multiple opportunities for drug repurposing: Confirmatory screen for NB1643 cells (AID 1347109). Also: nearly all actives have a fitted effect of over 45% in size. Also: potency is read from the fitted curve at half-maximal effect. The gist of the method:
as §2

The nature of assay [16]: qHTS of pediatric cancer cell lines to identify multiple opportunities for drug repurposing: Confirmatory screen for A673 cells (AID 1347110). Also: nearly all actives have a fitted effect of over 65% in size. Also: potency is read from the fitted curve at half-maximal effect. In outline: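 A673 cells at 500-1,000 cells/well were dosed 5 h after plating, in dilution series up to 46 uM final; primary runs used 8 or 11 points and confirmatory runs used 11 points. Viability was read by CellTiter-Glo luminescence after 48 h, against DMSO and 2.3 uM bortezomib controls.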

A short description of assay [17]: qHTS of pediatric cancer cell lines to identify multiple opportunities for drug repurposing: Confirmatory screen for SK-N-MC cells (AID 1347111).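 Also: cells exposed to compound for 48 h before the readout; nearly all actives have a fitted effect of over 70% in size.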 Also: potency is read from the fitted curve at half-maximal effect. In outline:
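SK-N-MC cells at 500-1,000 cells/well in growth media were pre-incubated 5 h, then exposed to compounds at 11-point dilutions for 48 h at 37 degrees C, 5% CO2. Viability was read as CellTiter-Glo luminescence.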

Assay [18] in a line: qHTS of pediatric cancer cell lines to identify multiple opportunities for drug repurposing: Confirmatory screen for LAN-5 cells (AID 1347113). Also: nearly all actives have a fitted effect of over 65% in size. Also: potency is read from the fitted curve at half-maximal effect. In outline:
as §2

The nature of assay [19]: qHTS of pediatric cancer cell lines to identify multiple opportunities for drug repurposing: Confirmatory screen for DAOY cells (AID 1347114). Also: nearly all actives have a fitted effect of over 65% in size. In outline:
(§4)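 Viability measured as metabolically active cells via CellTiter-Glo luminescence following 48 hours of compound exposure, 11-point dilutions in confirmatory testing. 500-1,000 cells/well plated 5 hours before dosing; controls were DMSO and 2.3 µM bortezomib.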

Assay [20] in a line: qHTS of pediatric cancer cell lines to identify multiple opportunities for drug repurposing: Confirmatory screen for SJ-GBM2 cells (AID 1347116). Also: nearly all actives have a fitted effect of over 60% in size. The gist of the method:
as §4

As for `O=C(O)c1cc(=O)[nH]c(=O)[nH]1`, the Potency entry in [1], in assay [2], in assay [3], in [4], in [5] and in assay [6] was “inactive” throughout. Besides, the Potency result in [7], in assay [8], in [9], in [10], in assay [11] and in assay [12] was “inactive” in each case. The Potency entry in [13] was “inactive”.

Consider `C1CCC(C(CC2CCCCN2)C2CCCCC2)CC1` (configuration not stated), for which the Potency is 26.4 µM (active) in [1]; 13.3 µM (active) and 33.2 µM (active) in [3]; 15.4 µM (active) in assay [14]; 21.1 µM (active) in [4]; 5.5 µM (active) and 30.6 µM (active) in assay [6]; 16.8 µM (active) and 26.4 µM (active) in assay [7]. The Potency in [8] was 13.8 µM (active) and 19.3 µM (active); in [9], 21.1 µM (active) and 29.6 µM (active); in assay [10], 26.6 µM (active). Also, the Potency entry in assay [2] and in [11] was “inactive” in each case.

For the compound `CC(C)NCC(O)c1ccc(NS(C)(=O)=O)cc1` (configuration not stated), the Potency entry in [1], in assay [2], in assay [3], in assay [14], in assay [4] and in assay [5] was “inactive” each time. Further, the Potency result in assay [6], in [7], in [8], in assay [9], in [10] and in [11] was “inactive” throughout. In addition, the Potency result in assay [15], in assay [16], in assay [17], in assay [18], in assay [19] and in assay [20] was “inactive” each time.

Take `Cc1nnc(C(=O)NC(C)(C)c2nc(C(=O)NCc3ccc(F)cc3)c(O)c(=O)n2C)o1`: the Potency result in [1], in [2], in [3], in assay [14], in [4] and in [5] was “inactive” each time. Besides, the Potency entry in assay [6], in assay [7], in [8], in assay [9], in assay [10] and in [11] was “inactive” in each case. Moreover, in [13], the Potency entry was “inactive”.

With `COc1cc(NCc2ccc3nc(N)nc(N)c3c2C)cc(OC)c1OC`, the Potency in assay [1] was 3.72 µM (active); in [2] it was 3.72 µM (active); in [3], 11.8 µM (active); in assay [4], 14.8 µM (active); in [5], 16.6 µM (active); in assay [6], 2.17 µM (active) and 55 nM (active). Moreover, the Potency in assay [8] is 19.3 µM (active); in assay [9], 4.18 µM (active) and 119 nM (active); in assay [15] it was 9.27 µM (active); in assay [16], 3.29 µM (active); in [17], 0.657 µM (active); in [18], 18.5 µM (active). The Potency result in [7], in [10], in [11] and in [19] was “inactive” each time.

Take `Clc1ccccc1CN1CCc2sccc2C1`: the Potency entry in assay [1], in assay [2], in assay [14], in assay [4], in assay [7] and in assay [9] was “inactive” each time. In addition, the Potency entry in assay [10], in assay [11], in [12] and in assay [13] was “inactive” each time. Further, the Potency in assay [3] is 1.48 µM (active); in assay [6], 1.93 µM (active).

`C[C@@H](CN1CC(=O)NC(=O)C1)N1CC(=O)NC(=O)C1`: the Potency in assay [1] is 3.72 µM (active); in [5], 4.18 µM (active). In addition, the Potency result in [2], in assay [3], in assay [14], in assay [6], in assay [7] and in assay [8] was “inactive” in each case. In addition, the Potency entry in assay [10], in [11], in assay [13], in assay [15], in assay [16] and in assay [17] was “inactive” throughout. Also, the Potency entry in assay [18], in assay [19] and in [20] was “inactive” in each case.

With `Cc1cc(NS(=O)(=O)c2ccc(N)cc2)no1`, the Potency result in assay [1], in assay [2], in assay [3], in [5], in assay [6] and in assay [7] was “inactive” in each case. The Potency result in [8], in assay [9], in assay [10], in assay [11], in [12] and in assay [13] was “inactive” throughout.
